Screening data: PubChem BioAssay, several laboratories
The sample as a whole holds a higher share of hits than the screen did.
GIRK2 activator: Activators of human GIRK2-containing channels | P48051 | HEK293 GIRK2/NPY4 cells, thallium flux fluorescence | activation (% efficacy), % for hits at 37.5 µM | 34,000 tested, under 10 active;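 active means primary screen hit, no activity in plain HEK293 cells, and in GIRK2-only cells above 5% efficacy rising with concentration; inactive means the rest, including fluorescent compounds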;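 further: efficacy is normalized control-subtracted fluorescence 15 s after thallium addition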
Target sequence (P48051 whole entry, looked up): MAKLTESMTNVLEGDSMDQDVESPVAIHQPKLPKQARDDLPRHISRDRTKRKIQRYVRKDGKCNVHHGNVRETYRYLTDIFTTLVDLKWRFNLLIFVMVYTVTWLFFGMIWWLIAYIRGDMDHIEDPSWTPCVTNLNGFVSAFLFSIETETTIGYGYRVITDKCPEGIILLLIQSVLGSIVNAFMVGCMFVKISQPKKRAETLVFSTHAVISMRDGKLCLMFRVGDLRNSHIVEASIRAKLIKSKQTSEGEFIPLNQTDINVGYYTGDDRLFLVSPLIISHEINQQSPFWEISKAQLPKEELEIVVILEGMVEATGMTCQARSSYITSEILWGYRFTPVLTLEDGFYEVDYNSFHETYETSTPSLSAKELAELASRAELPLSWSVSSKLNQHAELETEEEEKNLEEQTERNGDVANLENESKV
AMPAR-TARP mod: modulators of AMPA receptor GluA2-stargazin complexes. HEK293 GluA2+stargazin, membrane potential dye (FDSS), glutamate EC50; hits were called plate by plate, in both directions. AID 1259245. actives 3.5% (n = 40,000). O88602+P19491. calls only at 30 µM;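 active means any of four per-well response measures lying three or more SD from its plate-wide compound average, in either direction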
* marks the source's active call; other numbers are inactive results; i = inactive; nt = not tested or not shown; + = active, no number.

SMILES | GIRK2 activator | AMPAR-TARP mod
COc1cccc(C(=O)CSc2cc(N3CCOCC3)ncn2)c1 | i | i
O=C(Nc1sc2c(c1-c1nc3ccccc3s1)CCN(Cc1ccccc1)C2)c1cccs1 | nt | +
COc1ccc(S(=O)(=O)N2CCN(c3ccc4nnc(-c5ccco5)n4n3)CC2)cc1 | i | +
CCC(=O)N1c2ccccc2NC2=C(C(=O)CC(C)(C)C2)C1c1ccc(OCc2ccccc2)cc1 (configuration not stated) | nt | +
COc1cc(/C=C2\Oc3cc(O)ccc3C2=O)cc(OC)c1OC | nt | +
Cc1cc(C)n(-c2cc(N3CCCC(C(=O)NCc4ccc5c(c4)OCO5)C3)ncn2)n1 (configuration not stated) | i | i
CCOCC(=O)NCC1CCN(C(=O)Nc2ccccc2OC)CC1 | i | i
O=S(=O)(Nc1ccc2c(c1)OCCO2)c1c(Cl)cccc1Cl | i | i
COC(=O)c1sccc1S(=O)(=O)N(CC(=O)Nc1ccccc1)c1ccccc1 | i | i
COC(=O)c1ccc(C(=O)Nc2nnc(-c3cc(C)n(C)n3)o2)cc1 | i | i
COC(=O)NCCc1nc2ccccc2n1Cc1c(F)cccc1Cl | nt | +
NC(=O)C1CCN(C(=O)Cc2cc(-c3cc4ccccc4o3)on2)CC1 | i | +
N#Cc1ccc(Cl)cc1NC(=O)CCN1C(=O)c2ccccc2S1(=O)=O | i | i
COc1ccc(-c2cc3c(=O)[nH]nc(SCc4nc(-c5ccc(C)cc5)oc4C)n3n2)cc1OC | i | i
COc1ccc(NC(=O)c2ccc(S(=O)(=O)N3CCc4ccccc4C3)cc2)cc1 | nt | i
O=S(=O)(NCC(O)(c1ccco1)C1CC1)c1ccc(F)c(Cl)c1 (configuration not stated) | i | +
O=S(=O)(NCC(O)c1ccc(C(F)(F)F)cc1)c1ccc2c(c1)OCCO2 (configuration not stated) | i | i
CC(O)(CNC(=O)NC1CCCCC1)c1ccc(-c2ccccc2)cc1 (configuration not stated) | i | i
Cc1cccn2c(=O)c(/C=N/O)c(NCCO)nc12 | nt | i
Cc1nc(N2CC(C)OC(C)C2)nc(NCc2ccccc2)c1[N+](=O)[O-] (configuration not stated) | i | i
COc1ccc(S(=O)(=O)N2CCC(C(=O)Nc3nc(C)c(C(C)=O)s3)CC2)cc1 | i | i
CN(CCCC(N)=O)S(=O)(=O)c1ccc2c(c1)C(=O)c1ccccc1C2=O | nt | +
Cc1nnc2ccc(N3CCN(S(=O)(=O)c4ccccc4Cl)CC3)nn12 | i | +
COCCn1c(=S)[nH]c2cc(C(=O)N3CCN(c4ccccc4)CC3)ccc2c1=O | i | i
CC(NC(=O)C(=O)NCC1CCN(C(=O)c2ccncc2)CC1)c1ccccc1 (configuration not stated) | i | i
SMILES | GIRK2 activator | AMPAR-TARP mod
Cc1nc(Nc2cccc(F)c2)nc(N2CCOCC2)c1[N+](=O)[O-] | i | i
COc1ccc(CCS(=O)(=O)NCC2CCN(Cc3cccs3)CC2)cc1 | i | nt
CC(C)C(=O)Nc1ccc(S(=O)(=O)NCC(C)(O)C2CC2)cc1 (configuration not stated) | i | i
COc1ccc(OC)c(-c2ccc(=O)n(CCNC(=O)Nc3ccccc3)n2)c1 | i | i
CN(C1CCCC1)S(=O)(=O)c1ccc(C(=O)Nc2ncnc3sccc23)cc1 | nt | i
COc1ccc(-n2nnnc2SC(C)C(=O)Nc2ccccc2OC)cc1 (configuration not stated) | nt | +
O=C(CSc1nccn(-c2ccc(F)cc2)c1=O)Nc1ccc(F)cc1 | nt | i
COc1ccc(C)c2sc(NC(=O)c3cc(C)no3)nc12 | i | +
N#C/C(=C\c1ccc(O)cc1)c1nc2ccccc2s1 | nt | i
CSc1ncccc1C(=O)N1CCC(CNC(=O)c2ccccc2Br)CC1 | i | i
COc1cccc(NC(=O)NCC2(c3cccs3)CC2)c1 | i | +
COC1CCN(S(=O)(=O)c2c(F)cccc2F)CC1 | i | i
COc1ccccc1-c1nnc(NC(=O)Cc2ccc(S(C)(=O)=O)cc2)o1 | nt | +
COc1cc(CN2CCC(COCc3ccccc3)CC2)cc(OC)c1 | i | +
O=C(Cc1ccccc1Cl)Nc1ccc(CC(=O)N2CCC(O)CC2)cc1 | i | nt
O=C(CCc1csc(NS(=O)(=O)c2ccc(F)cc2)n1)Nc1ccc(Cl)cc1 | i | +
COC(=O)c1ccc2c(=O)n(CCC(=O)N3CCC(Cc4ccccc4)CC3)c(=S)[nH]c2c1 | i | i
CC(C)N(Cc1ccccc1)C(=O)C(=O)c1c[nH]c2ccccc12 | nt | i
COc1ccc(Cl)cc1C(=O)N1CCOC(c2ccccc2)C1 (configuration not stated) | i | nt
CCN(CC)C(=O)CCCCCn1c(=S)[nH]c2ccccc2c1=O | nt | +
NS(=O)(=O)c1ccc(NC(=O)CN2C(=O)c3ccccc3S2(=O)=O)cc1 | i | +
COc1cccc(C(=O)Nc2ccc(N3CCCC3=O)cc2)c1OC | i | i
CCCC(=O)N(CCN1CCOCC1)c1nc2c(OC)ccc(OC)c2s1 | nt | +
CCOC(=O)C1C(=O)CC(C)(O)C(C(=O)OCC)C1c1ccc(C)cc1 (configuration not stated) | i | +
O=C(CCN1C(=O)c2ccccc2S1(=O)=O)N(Cc1ccccc1)c1ccccn1 | i | i
SMILES | GIRK2 activator | AMPAR-TARP mod
COc1ccccc1C1(CNC(=O)Nc2cccc(Cl)c2)CCOCC1 | i | i
O=S(=O)(NCC1CCN(C2CCCC2)CC1)c1ccc2c(c1)CCCC2 | i | +
Cc1ccc(C)c(NS(=O)(=O)c2cc(C)ccc2C)c1 | nt | i
CC(=O)N1CCN(c2nnc(SCC(=O)Nc3cc(C)on3)s2)CC1 | i | i
OC(COC1CCCC1)CN1CCN(C(c2ccccc2)c2ccccc2)CC1 (configuration not stated) | i | i
Cc1ccccc1Cn1cc(C(=O)Nc2cccc([N+](=O)[O-])c2)ccc1=O | i | i
OCC1(CO)CN(C2CCCC2)C1 | i | i
Cc1cccc(-c2noc(-c3cn(CC(=O)NCc4ccccc4)c4nc(C)ccc4c3=O)n2)c1 | i | i
O=C(Nc1ccc(O)c(-c2nc3ccccc3s2)c1)c1ccno1 | i | i
CC(O)(CNS(=O)(=O)c1c(F)cccc1F)c1ccc2c(c1)OCO2 (configuration not stated) | i | i
Cn1cccc1CN(C(=O)CSc1ccc(F)cc1)C1CC1 | i | nt
